A549 tox – counter-screen for Nrf2 inhibitors: cytotoxicity in A549 cells. A549 ARE-Fluc cells, CellTiter-Fluor viability, 18-24 h. 390,000 compounds, 0.16% hits. Potency, µM (highest dose often 46 µM), without a hit: at the top dose activity change, negative = cytotoxicity, usual class: inhibitors; also: % is scaled to controls: 0 for no effect and ±100 for the full control effect
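A549 ARE_Fluc cells in 5% FBS OPTI-MEM were exposed to compounds in concentration-response for 18-24 h at 37 deg C. Viability was read by CellTiter-Fluor fluorescence (Ex 405/Em 525) after 30 min, before the luciferase read.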
GALK inh – galactokinase (human) inhibition; P51570; Purified GALK, Kinase-Glo residual ATP luminescence; Potency, µM (top dose mostly 57.5 µM), without a hit: at the highest dose activity change, negative = inhibition, most hits filed as inhibitors; 270,000 compounds, 0.007% hits; AID 1868; also: % is scaled to controls: 0 for no effect and ±100 for the full control effect
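Compounds were pin-transferred into ATP buffer (35 uM final), then GALK plus galactose (5 nM, 100 uM final) was added. After 1 h at room temperature, Kinase-Glo Plus was added and luminescence read after 10 min.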
TrxR1 substrate – substrates of rat thioredoxin reductase 1. 390,000 compounds, 0.01% hits. O89049. purified TrxR1 substrate turnover, NADPH consumption readout. Potency, µM (doses to about 114 µM), inactives show top-dose activity change, negative = substrate turnover; also: % is scaled to controls: 0 for no effect and ±100 for the full control effect; nearly all actives have a fitted effect of over 50% in size
Target sequence (O89049 whole entry, looked up): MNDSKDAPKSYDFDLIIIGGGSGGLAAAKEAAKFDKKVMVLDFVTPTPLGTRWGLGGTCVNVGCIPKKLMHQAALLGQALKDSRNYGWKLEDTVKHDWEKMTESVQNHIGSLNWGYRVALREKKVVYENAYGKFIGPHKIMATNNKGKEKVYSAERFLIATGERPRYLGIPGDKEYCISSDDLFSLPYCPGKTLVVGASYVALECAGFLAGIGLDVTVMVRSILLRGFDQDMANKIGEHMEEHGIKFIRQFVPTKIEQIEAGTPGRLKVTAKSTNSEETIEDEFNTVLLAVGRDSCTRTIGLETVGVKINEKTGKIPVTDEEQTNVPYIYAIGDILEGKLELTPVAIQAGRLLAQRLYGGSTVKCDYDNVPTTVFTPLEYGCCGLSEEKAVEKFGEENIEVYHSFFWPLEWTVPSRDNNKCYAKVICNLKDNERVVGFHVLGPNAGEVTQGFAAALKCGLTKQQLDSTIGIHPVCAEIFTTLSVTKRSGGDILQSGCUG
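Rat TrxR1, dispensed at 90 nM, was prereduced with 400 uM NADPH (final) for 5 min at ~22 deg C, then incubated with compound 15 min before 400 uM selenite. A first-read NADPH fluorescence drop versus no-compound background flagged substrates.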
Nrf2 inh – inhibitors of Nrf2 signaling; A549 ARE-Fluc reporter, luciferase luminescence, 18-24 h; Potency, µM (top dose mostly 46 µM), without a hit: at the top dose activity change, negative = inhibition, most hits filed as inhibitors; 360,000 compounds, 2.1% hits; also: % is scaled to controls: 0 for no effect and ±100 for the full control effect; nearly all actives have a fitted effect of over 60% in size
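In this cell-based qHTS, ARE-driven firefly luciferase in A549 cells reports Nrf2 activity; the luminescent signal after BugLite lysis is the measured value, with a prior CellTiter-Fluor read for cell health.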
rTrxR1 inhibitor – blocks rat thioredoxin reductase 1 | 390,000 compounds, 1% hits | recombinant rTrxR1, NADPH fluorescence consumption, selenite substrate | AID 588453 | Potency, µM (series often up to 114 µM), for inactives: top-dose activity change, negative = inhibition, hits mostly inhibitors | O89049; also: % is scaled to controls: 0 for no effect and ±100 for the full control effect; nearly all actives have a fitted effect of over 65% in size
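Rat TrxR1 (90 nM in the dispensed reagent) was pre-reduced with 400 uM NADPH for 5 min at room temperature, then incubated with compound for 15 min. After 400 uM selenite was added, NADPH fluorescence (Ex 340/Em 450 nm) was followed for 8 min.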
Nrf2 activator – activators of Nrf2 (ARE) signaling; AREc32 ARE-luciferase reporter (MCF7-derived line), luminescence, 24 h; Potency, µM (titrated, usually from 46.1 µM), for inactives: at the highest dose activation, hits mostly activators; 410,000 compounds, 0.31% hits; AID 624171; also: % of control where 0% means no effect; nearly all actives have a fitted effect of over 65% in size
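Reporter line AREc32 (ARE-Fluc), seeded overnight in OPTI-MEM with 5% FBS; compound pin-transferred, 24 hr at 37 deg C, 5% CO2; luminescent read-out.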
* hit, by the source's call; ? = inconclusive; · = not tested or not shown; ! = a repeat was not active; [ ] = another dose, or the depositor's remark. Rows were chosen to be rich in hits. Some 3% of all compounds tested hit in one or more screens of this group. Calls follow the shape of the dose curve; as a rule, active = well fitted curve in the direction sought with a large enough effect; inconclusive = small, poorly fitted or top-dose-only effect, or another doubt; inactive = no such curve, though single readings can be large; an effect the other way counts as inactive or inconclusive. Potency is read from the fitted curve at half-maximal effect.

SMILES	A549 tox	GALK inh	TrxR1 substrate	Nrf2 inh	rTrxR1 inhibitor	Nrf2 activator
CCc1ccc(-n2c(=O)c3cccnc3n2CC(=O)Nc2cc(OC)ccc2OC)cc1	6%	·	33%[57.1 µM]	10%	30%[57.1 µM]	-1%
O=C1CN(C(=O)COC(=O)c2ccc(N3CCCCCC3)c([N+](=O)[O-])c2)c2ccccc2N1	-8%	0%	6%[57.1 µM]	?	12%[57.1 µM]	4%
O=C(c1ccco1)N1CCN(Cc2c(Cl)cccc2Cl)CC1	-2%	-3%	0%	?	14%	6%
CCc1cc(SC#N)cc(CC)c1NC(=O)CCl	?	·	-10%	?	25µM*	?
CCCCN(CCCC)S(=O)(=O)c1ccc(NC(=O)c2cccs2)cc1	?	4%	-3%	18µM*	16%	4%
C/C(=N\Nc1ncnc2sc(C)c(C)c12)c1ccccn1	23µM*	-1%	-8%	?	-5%	23%
COc1cccc(C2c3c(ncn(-c4cccc(Cl)c4)c3=N)Oc3ccc4ccccc4c32)c1 (centres undefined)	5%	·	·	2%	·	·
CCOC(=O)c1cnc2ccc(C(=O)OC)cc2c1NCCCN1CCOCC1	5%	3%	8%[57.1 µM]	1%	-73%	0%
Nc1ccc(-c2n[nH]c(=O)c3ccccc23)cc1N	0%	0%	-2%	16µM*	-21%	3%
C=C(C)CSc1cc(C)c(C#N)c2nc3ccccc3n12	-1%	-3%	35%	?	11µM*	-1%
CSc1ccc(C(=O)C2CCCN(C(=O)CCc3c(C)nn(C)c3C)C2)cc1 (centres undefined)	-17%	·	-18%	9.2µM*	-26%	0%
CC(=O)Oc1ccc(C(=O)Nc2cccc(-c3nnc(-c4ccco4)o3)c2)cc1	?	-3%	11%[57.1 µM]	16µM*	15%[11.4 µM]	4%
Cc1ccc(/C=C2\C(=O)NC(=O)N2C)o1	-6%	-7%	-4%	0%	50µM*	9%
CCCn1cnc2c(Sc3c([N+](=O)[O-])ncn3C)nc(N)nc21	-18%	·	-4%	-17%	3.2µM*	8%
Cc1ccc(C)c(NC(=O)CSc2nc(=O)n(CCN3CCOCC3)c3c2CCC3)c1	5%	·	-4%[57.1 µM]	·	8%[57.1 µM]	0%
CC1CC1C(=O)Nc1nc(-c2ccc(Cl)s2)cs1 (centres undefined)	2%	10%	-1%[57.1 µM]	23µM*	22%[57.1 µM]	5%
COc1ccc2oc(=O)c(-c3nnc(NCc4ccco4)s3)cc2c1	-26%	1%	6%	?	16µM*	23%
Cc1ccc(S(=O)(=O)N2CCN(c3nc(-c4cccs4)nc4ccccc34)CC2)c(C)c1	0%	·	-1%	1%	4%	·
CCS(=O)(=O)c1c(Nc2cc(C)ccc2C)sc(C(=O)c2ccccc2)c1N	-29%	·	-9%	23µM*	1%	1%
Cc1ccc(S(=O)(=O)CNC(=S)c2cccc(Cl)c2)cc1	1%	0%	4%	3%	14µM*	1%
CCOc1ccc(-n2c(N)c(C(=O)NCc3ccco3)c3nc4ccccc4nc32)cc1	6%	2%	-15%[11.4 µM]	21%	-56%[57.1 µM]	11µM*
COc1ccc(C2c3c(n(CCc4ccccc4)cnc3=N)Oc3ccc4ccccc4c32)cc1OC (centres undefined)	0%	·	·	2%	·	·
O=C(/C=C/c1ccco1)Nc1cc(Cl)ccc1C(=O)O	-10%	·	-19%	-23%	13µM*	6%[9.22 µM]
CCCCNC(=S)NCCCc1cnc[nH]1	24%	·	·	8%	·	·
COc1ccc(S(=O)(=O)Nc2cc3c(cc2NCc2ccccc2)n(C)c(=O)n3C)cc1OC	1%	·	32%	?	-13%	?
SMILES	A549 tox	GALK inh	TrxR1 substrate	Nrf2 inh	rTrxR1 inhibitor	Nrf2 activator
COc1cccc(-c2cc(C(=O)Nc3cccnc3Cl)no2)c1	1%	-2%	0%[57.1 µM]	25%	15%[57.1 µM]	-1%
Cn1c(=O)c2c(nc(NCCc3ccccc3)n2Cc2ccc(F)cc2)n(C)c1=O	1%	0%	-1%	?	6%	0%
CCOc1ccc(CCNC(=O)c2ccc(CS(=O)(=O)Cc3ccccc3Cl)o2)cc1OCC	3%	·	-6%[57.1 µM]	·	3%[57.1 µM]	-1%
Cc1c(Cl)cnc(NC(=O)COC(=O)[C@@H](NC(=O)c2ccco2)C(C)C)c1Cl	-1%	·	8%	6%	11µM*	10%
Cc1ccc2ccc3c(c2n1)NS(=O)(=O)c1ccc(C(F)(F)F)cc1-3	7.3µM*	·	-7%	8.2µM*	-14%	·
Cc1ccc2nsnc2c1S(=O)(=O)Nc1cccc2cccnc12	?	·	·	8.2µM*	·	·
C=CCNc1nc2c(c(=O)n(C)c(=O)n2C)n1CCCCCC	-22%	0%	5%[0.457 µM]	4.1µM*	20%	3%
CC(=O)/C(=C/c1ccccc1)C(=O)Nc1ccccc1C	12%	-5%	-1%	-10%	25µM*	?
CCOC(=O)c1oc2ccccc2c1NC(=O)c1ccco1	8%	-4%	-2%	-17%	5%	0%
Cc1cnc2c(C)cccc2c1/C=C/c1ccc(N(C)C)cc1	·	·	-5%	·	-5%	·
O=C(Cc1cccs1)N1CCN(c2nc(-c3ccc(Cl)cc3)cs2)CC1	-29%	1%	1%	18µM*	6%	4%
CC(C)=CC(=O)Oc1ccc(C(=O)N(C)c2ccccc2I)cc1	-1%	·	-3%	7%	6%	·
Cc1cc2c(s1)c1cnn(Cc3ccc(C(F)(F)F)cc3F)c(=O)c1n2C	3%	·	·	1%	·	·
NS(=O)(=O)c1ccc(Sc2nc3ccccc3s2)c([N+](=O)[O-])c1	-18%	-4%	-20%[57.1 µM]	?	-49%	?
O=C(O)c1cccc(Cn2c(Cl)c(/C=N/NC(=O)c3cc4ccccc4cc3O)sc2=O)c1	0%	-14%	-13%	1%	-13%	0%
COc1ccccc1N(CC(=O)NCCSCc1ccccc1)S(=O)(=O)c1ccc(C)cc1	-3%	12%	1%	15µM*!	30%	0%
CCOC(=O)c1cc(C#N)c(=S)[nH]c1C	-1%	0%	-7%	-8%	7.9µM*	0%
O=C(O)CCN1C(=O)C2C3C=CC(C3)C2C1=O (centres undefined)	4%	-2%	4%	14%	8%	0%
Cc1cccc(N(Cc2cc(=O)[nH]c3ccccc23)C(=O)CCl)c1	2%	·	10%	-23%	4µM*	0%
Cc1cc(C)nc(Sc2ccc(C=O)cc2[N+](=O)[O-])n1	-3%	3%	-1%	7%	15%	0%

Screening results from PubChem.
